VACV Venus inh: vaccinia inhibition (Venus reporter). Vaccinia virus Venus reporter expression, fluorescence. Potency, µM (titrated, usually from 36.5 µM), for the others: at the highest dose activity change, negative = inhibition, actives largely listed as inhibitors. 0.46% of 330,000 active; calls by dose curve; tested in A549 cells; further: on the % scale 0 is the no-effect control and ±100 the full control effect; nearly all actives have a fitted effect of over 30% in size
VACV mCherry inh: inhibitors of vaccinia virus infection (mCherry reporter signal). Vaccinia virus mCherry reporter infection, fluorescence. Potency, µM (doses to about 36.5 µM), inactives show top-dose activity change, negative = inhibition, usual class: inhibitors. 0.63% of 310,000 active. AID 720579; calls by dose curve; tested in A549 cells; further: on the % scale 0 is the no-effect control and ±100 the full control effect; nearly all actives have a fitted effect of over 35% in size
HCV inhibitor: inhibitors of hepatitis C virus infection. Huh7.5.1 HCVcc-Cre infection, luciferase reporter, 44 h. Potency, µM (highest dose often 41.8 µM), for the others: at the top dose activity change, negative = inhibition, most hits filed as inhibitors. 3.4% of 340,000 active; further: on the % scale 0 is the no-effect control and ±100 the full control effect
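Seed cells (1,000/well) for 4 h; treat with compound and infect with HCVcc-Cre, moi about 0.5. Incubate 44 h, then detect luciferase activity.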
HCV confirm: confirmation of hepatitis C virus inhibitors; Potency, µM (doses to about 41.8 µM), for inactives: top-dose activity, negative = inhibition, most hits filed as inhibitors; shares compounds with HCV inhibitor; 78% of 640 active; HCVcc-Cre infectious virus cell assay, luciferase, inhibition; further: nearly all actives have a fitted effect of over 80% in size
HCV cytotox: toxic to HCV host cells, flagging false HCV inhibitors; Potency, µM (series often up to 41.8 µM), without a hit: at the top dose activity change, negative = cytotoxicity, most hits filed as inhibitors; AID 720576; shares compounds with HCV inhibitor; 22% of 640 active; HCV host cell line cytotoxicity counterscreen;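 further: 44 h compound exposure; on the % scale 0 is the no-effect control and ±100 the full control effect; nearly all actives have a fitted effect of over 55% in size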
Numbers without * were called inactive; i = inactive; ? = inconclusive; · = no result given; [ ] = another dose, or the depositor's remark. Hits are enriched below; roughly 3.3% of the tested compounds scored in any of these assays. Unless noted, the call rests on the fitted dose curve; in most records, active means well fitted curve in the direction sought with a large enough effect; inconclusive means small, poorly fitted or top-dose-only effect, or another doubt; inactive means no such curve, though single readings can be large; an effect the other way counts as inactive or inconclusive. Potency means the concentration at half of the fitted maximal effect.

SMILES	VACV Venus inh	VACV mCherry inh	HCV inhibitor	HCV confirm	HCV cytotox
Cc1nnc(NCc2ccccc2)c2ccccc12	-10%	-9%	-17%	·	·
Cc1ccc2c(=O)cc(CSCC(=O)Nc3nnc(C)s3)[nH]c2c1	-4%	-15%	·	·	·
c1ccc2c(c1)[nH]c1c(N3CCCC3)ncnc12	?	·	8.9µM*	7µM*	16µM*
COc1cc(N/N=C/c2ccc(N(C)C)cc2)ncn1	-10%	-7%	4%	·	·
CNc1nc2cc([N+](=O)[O-])c([N+](=O)[O-])cc2nc1NC	-19%	-3%	?	20µM*	?
C=CCNC(=S)N/N=C/c1ccc(C(F)(F)F)cc1	·	·	8.9µM*	8.9µM*	13µM*
COCc1c(C(=O)N2CCN(c3ccccc3O)CC2)cnn1-c1nccc(-c2cccs2)n1	-14%	-14%	·	·	·
CCCNC(=O)CCn1cc(-c2ccc(OC)cc2)nc1-c1ccncc1	-4%	-30%	20%	·	·
O=C(Nc1cccc(Br)c1)N1CCC(CN2CCCCCC2)CC1	-12%	-11%	·	·	·
Cc1cc(C(=O)CSc2nnc(-c3ccco3)o2)c(C)n1Cc1ccco1	3%	-11%	?	16µM*	?
C/C=C(\C)C(=O)N1CCC(C(=O)c2ccccc2)CC1	-5%	-13%	9%	·	·
Cn1c(=O)cc(OCC(=O)NCc2ccc(F)cc2Cl)c2ccccc21	1%	-3%	·	·	·
O=C(/C=C/c1ccc(O)c(O)c1)OCCc1ccccc1	?	-8%	?	·	·
CN(C)c1ccc(/C=[N+]2\C(=O)CC(=O)NC2=O)cc1	-9%	-9%	·	·	·
Cc1ccc(CNc2nc(CN3CCSCC3)nc3ccccc23)o1	-8%	-18%	·	·	·
COc1cc(NC(=O)c2ccccc2F)c(OC)cc1NC(=O)CN1CCOCC1	-12%	-12%	?	?	11%
COc1cc(=O)n2c(c1C(=O)NC(C)c1ccco1)CCN(Cc1ccc3nsnc3c1)CC2 (stereo not given)	-4%	-10%	·	·	·
CC(=O)Nc1ccc(NC2=C(Cl)C(=O)c3ccccc3C2=O)cc1	?	?	3.2µM*	25µM*	22µM*
CCn1cc(S(=O)(=O)CC(=O)Nc2ccc3c(c2)OCCO3)c2ccccc21	-3%	-9%	-5%	·	·
O=Cc1cn(Cc2ccc(F)cc2)c2ccccc12	-22%	-9%	26%	·	·
CCOC(=O)c1cc([N+](=O)[O-])cc([N+](=O)[O-])c1Sc1ncnc2nc[nH]c12	-19%	?	?	·	·
COc1cccc(N2CC(NC(=O)c3cc4ccccc4o3)CC2=O)c1 (stereo not given)	-13%[7.34 µM]	-8%[7.34 µM]	·	·	·
COc1ccc(C[C@H]2NC[C@H](O)[C@H]2OC(C)=O)cc1	0.89µM*	0.45µM*	?	7µM*	-12%
COc1ccccc1-c1c(C)nn2c(N3CCN(c4ccccc4OC)CC3)cc(C)nc12	-30%	9%	2%	·	·
COc1cc(C=O)cc(OC)c1[N+](=O)[O-]	-7%	-8%	·	·	·
SMILES	VACV Venus inh	VACV mCherry inh	HCV inhibitor	HCV confirm	HCV cytotox
COc1ccc2oc(=O)c(-c3nnc(NCc4ccco4)s3)cc2c1	-20%	?	4.5µM*	-20%	?
O=C(NC1(C(F)(F)F)Oc2ccccc2O1)N1CCC2(CC1)OCCO2	-21%	?	?	?	?
O=c1c2ccccc2nc(/C=C/c2ccccc2)n1-c1ccc(O)cc1	-17%	i	?	·	·
COc1ccc(-c2cc(-c3ccccc3)nc(NN)n2)cc1OC	-7%	?	?	·	·
Cc1ccc(C)c(NC(=S)NC(NC(=O)Cc2cccc3ccccc23)C(Cl)(Cl)Cl)c1 (stereo not given)	?	?	2.2µM*	11µM*	31µM*
COc1ccc(OC)c(-c2cc(C(=O)NCc3ccco3)no2)c1	-27%	-25%	?	28µM*	-14%
COCCCn1c(SCc2ccccc2)nc2cc(OC)c(OC)cc2c1=N	·	·	?	14µM*	58%
CC(C)CCn1c(SC(C)C#N)nc2ccccc2c1=O (stereo not given)	-10%	4%	·	·	·
Cc1cccc2nc(CNC(=O)CN3Cc4cc(Cl)ccc4OC(C)C3)cn12 (stereo not given)	0%	-11%	·	·	·
CCOC(=O)C1C(C(=O)OC)=C(c2ccc(F)cc2)c2ccccc2N1S(=O)(=O)C(F)(F)F (stereo not given)	-17%	i	?	·	·

Screens as filed in PubChem.
